# Reference: PubChem BioAssay
# Several values for one entry are separate records, joined by “and”; a condition that tells them apart may be missing. Identical values can stand only once. Results filed as inconclusive are left out. For part of these data: Potency and affinity values are given separately. Activity calls are given as the source filed them. Rule as the data show it, unless noted: active = inhibition above about 80%; inactive = the rest.
# How the values were obtained:
# [1] = restoration of touch response, mutant HTT neurons – whole organism, C. elegans mechanosensory neurons, N-terminal huntingtin (AID 1599); settings: C. elegans polyQ-huntingtin mechanosensory neurons, stronger effect = higher value
# [2] = GFP-Q80 aggregate reduction, neuronal-like cells, cell-based, NGF-treated PC12, GFPQ80 (AID 1614); settings: PC12 NGF-treated GFP-polyQ80 inclusion reduction;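 also: lower means fewer inclusions and 0 means no inclusions at all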
# [3] = 75Q-TubH aggregate inhibition, S. cerevisiae, yeast (AID 1616); settings: S. cerevisiae 75Q-TubH polyglutamine aggregation suppression; stronger effect = higher value
# [4] = test system: Hepatitis C virus NS3 helicase; test: blockers of NS3h binding to ssDNA – biochemical, fluorescence polarization, LOPAC1280 library, primary screen (AID 687035; in the data active = inhibition above about 37%); settings: Purified HCV NS3 helicase, Cy5-dT15 ssDNA binding fluorescence polarization; stronger effect = higher value; concentration not given here
# [5] = compounds altering Cy5-DNA-NS3h complex signal – biochemical, LOPAC1280, artefact control for HCV NS3 helicase inhibitor project (AID 687037; call rule not given here); settings: Cy5-DNA-NS3h complex fluorescence interference counterscreen
# [6] = blockers of cellular phospholipid synthesis – cell-based, LOPAC library, screen 4, primary screen (AID 1347384; call rule not given here); settings: animal cells, phospholipid biosynthesis inhibition screen; at 10 µM
# [7] = compounds altering viability of human ES cells (AID 493140; call rule not given here;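 also: cells exposed to compounds for four days before counting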); settings: human embryonic stem cell survival screen; stronger effect = higher value
# [8] = viability loss in pontine glioma line – cell-based, SU-DIPG-XVII, MIPE5.0, CellTiter-Glo, qHTS, dose response (AID 1347060; cut-off not given, nearly all actives have AC50 up to about 26 µM); settings: CellTiter-Glo ATP luminescence
# [9] = viability loss in pontine glioma line – cell-based, SU-DIPG-XIII, MIPE4.0, CellTiter-Glo, qHTS, dose response (AID 1347061; cut-off not given, nearly all actives have AC50 up to about 37 µM;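 also: cells exposed to compound for 48 hours before readout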); settings: CellTiter-Glo ATP luminescence
# [10] = viability loss in pontine glioma line – cell-based, SU-DIPG-IV, MIPE4.0, CellTiter-Glo, qHTS, dose response (AID 1347063; cut-off not given, nearly all actives have AC50 up to about 30 µM;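 also: compound exposure lasted 48 hours before the viability readout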); settings: CellTiter-Glo ATP luminescence
# [11] = growth inhibition of DIPG cells – cell-based, MIPE4.0 library, CellTiter-Glo luminescence, qHTS (AID 1347066; cut-off not given, nearly all actives have AC50 up to about 30 µM;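 also: cells exposed to compound for 48 hours before readout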); settings: SU-DIPG-VI viability, CellTiter-Glo ATP luminescence
# [12] = JHH-DIPG-1 glioma cell viability, MIPE5.0 library, CellTiter-Glo luminescence, qHTS (AID 1347067; cut-off not given, nearly all actives have AC50 up to about 26 µM;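 also: cells exposed to compound for 48 hours before readout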); settings: JHH-DIPG-1 glioma viability, CellTiter-Glo ATP luminescence
# [13] = growth inhibition of DIPG cells – cell-based, MIPE5.0 library, qHTS (AID 1347068; cut-off not given, nearly all actives have IC50 up to about 30 µM); settings: SU-DIPG-XXV viability
# [14] = viability loss in pontine glioma line – cell-based, JHH-DIPG-1, MIPE4.0, CellTiter-Glo, qHTS, dose response (AID 1347062; cut-off not given, nearly all actives have AC50 up to about 27 µM); settings: JHH-DIPG-1 viability, CellTiter-Glo ATP luminescence
# [15] = viability loss in pontine glioma line – cell-based, SU-DIPG-XXV, MIPE5.0, CellTiter-Glo, qHTS, dose response (AID 1347065; cut-off not given, nearly all actives have AC50 up to about 26 µM;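 also: cells exposed to compound for 48 hours before ATP readout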); settings: CellTiter-Glo ATP luminescence
# [16] = growth inhibition, single agents and combos, LFS_MB_1R, cell-based, cisplatin or BGB combos, synergistic combos for chromothripsis tumors (AID 1671452); settings: LFS_MB_1R medulloblastoma cells, stronger effect = higher value;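 also: cells exposed for 96 hours before readout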
# [17] = growth inhibition, MDA-MB-436, cell-based, BGB or cisplatin combos, synergistic combos for chromothripsis tumors (AID 1671458; call rule not given here;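 also: cells exposed for 96 hours; 0% = vehicle DMSO and 100% = killing by high DMSO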); settings: MDA-MB-436 breast carcinoma growth inhibition, drug combinations, stronger effect = higher value
# [18] = BT084 cell growth, single and combined drugs, ICGC_MB145, cisplatin and BGB IC40 combos (AID 1671461); settings: BT084 medulloblastoma cells, drug combinations, stronger effect = higher value;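 also: cells exposed to drugs for 96 hours; 0% = vehicle DMSO and 100% = high DMSO full killing control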
# [19] = RCMB18 cell growth, single agent and combined, cisplatin and BGB IC40 combos (AID 1671462); settings: RCMB18 medulloblastoma cells, stronger effect = higher value;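 also: cells exposed to compound for four days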
# [20] = CRL1545 cell growth, single agent and combined, cisplatin and BGB IC20 combos (AID 1671464); settings: CRL1545 osteosarcoma cells, stronger effect = higher value;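 also: cells exposed to compound for 96 hours before readout; 0% = vehicle DMSO and 100% = high DMSO killing control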
# [21] = measured here: combination with BGB IC40, at 0.05 µM
# [22] = measured here: combination with cisplatin, at 0.5 µM
# [23] = measured here: combination with cisplatin, at 5 µM
# [24] = measured here: BGB combination, at 0.5 µM
# [25] = measured here: BGB combination, at 5 µM
# [26] = measured here: cisplatin combination, at 0.5 µM
# [27] = measured here: cisplatin combination, at 5 µM
# [28] = cisplatin combination, at 0.5 µM
# [29] = measured here: BGB IC40 combination 0.05 uM, at 0.05 µM
# [30] = measured here: BGB IC40 combination, at 0.05 µM
# [31] = measured here: with BGB IC20 combination, at 0.5 µM
# [32] = measured here: with cisplatin IC20 combination, at 0.5 µM
smiles,measurement,setting,value
CN=C(NC#N)NCCSCc1nc[nH]c1C,rescue above control,[1],-9.17
same,inclusion score,[2],2
same,aggregation suppression score,[3],1.05
same,inhibition,[4],0% (inactive)
same,fluorescence ratio (interference),[5],1 (inactive)
same,outcome,[6],inactive
CCN(Cc1ccncc1)C(=O)C(CO)c1ccccc1 (stereo unspecified),rescue above control,[1],-3.59
same,inclusion score,[2],1
same,aggregation suppression score,[3],1.36
same,survival,[7],16.4 (inactive)
same,inhibition,[4],-6% (inactive)
same,fluorescence ratio (interference),[5],0.9 (inactive)
same,outcome,[6],inactive
NCCc1ccc(O)c(O)c1,rescue above control,[1],0.54
same,inclusion score,[2],2
same,aggregation suppression score,[3],1.6
same,inhibition,[4],-4% (inactive)
same,fluorescence ratio (interference),[5],1 (inactive)
same,outcome,[8],inactive
same,outcome,[9],inactive
same,outcome,[10],inactive
same,outcome,[11],inactive
same,outcome,[12],inactive
same,outcome,[13],inactive
same,outcome,[6],inactive
CC(=O)OCC(CCn1cnc2cnc(N)nc21)COC(C)=O,outcome,[8],inactive
same,outcome,[9],inactive
same,outcome,[14],inactive
same,outcome,[10],inactive
same,outcome,[15],inactive
same,outcome,[11],inactive
same,outcome,[12],inactive
same,outcome,[13],inactive
same,outcome,[6],inactive
same,inhibition,[16]; at 0.5 µM,-6.39% (inactive)
same,inhibition,[16]; [21],-41.8%
same,inhibition,[16]; [22],-15.8%
same,inhibition,[16]; [23],-6.32%
same,inhibition,[17]; at 0.5 µM,-18.3% (inactive)
same,inhibition,[17]; [24],-5.73%
same,inhibition,[17]; [25],-13.3%
same,inhibition,[17]; [26],-45.7%
same,inhibition,[17]; [27],-24.3%
same,inhibition,[18]; at 0.5 µM,-39.8% (inactive)
same,inhibition,[18]; [28],-22.3%
same,inhibition,"[18]; cisplatin combination, at 5 µM",-19.5%
same,inhibition,[18]; [29],-14.8%
same,inhibition,"[18]; single agent, at 5 µM",-21.3%
same,inhibition,[19]; at 0.5 µM,-15.5% (inactive)
same,inhibition,"[19]; cisplatin combo, at 5 µM",-24.5%
same,inhibition,[19]; [30],-9.28%
same,inhibition,[19]; [22],3.82%
same,inhibition,"[19]; single agent, at 5 µM",-35%
same,inhibition,[20]; at 0.5 µM,-2.74% (inactive)
same,inhibition,[20]; [31],4.75%
same,inhibition,[20]; [32],-8.9%
same,inhibition,"[20]; single agent, at 0.05 µM",-17%
same,inhibition,"[20]; single agent, at 5 µM",5.18%
CC1COc2c(N3CCN(C)CC3)c(F)cc3c(=O)c(C(=O)O)cn1c23 (stereo unspecified),rescue above control,[1],-6.02
same,inclusion score,[2],2
same,aggregation suppression score,[3],1.18
same,survival,[7],10.6 (inactive)
same,inhibition,[4],-6% (inactive)
same,fluorescence ratio (interference),[5],0.9 (inactive)
same,outcome,[8],inactive
same,outcome,[9],inactive
same,outcome,[14],inactive
same,outcome,[15],inactive
same,outcome,[11],inactive
same,outcome,[12],inactive
same,outcome,[13],inactive
same,outcome,[6],inactive
same,inhibition,[16]; at 0.5 µM,-39.4% (inactive) and -8.3% (inactive) and 2.79% (inactive)
same,inhibition,[16]; [21],-24.5% and -34% and -2.54%
same,inhibition,[16]; [22],-78.8% and -30% and 23.8%
same,inhibition,[16]; [23],-87.1% and 21.5% and -3.71%
same,inhibition,[17]; at 0.5 µM,-34.5% (inactive) and -6.74% (inactive) and -3.04% (inactive)
same,inhibition,[17]; [24],-25.6% and -3.95% and -7.27%
same,inhibition,[17]; [25],-17.4% and 1.21% and -4.78%
same,inhibition,[17]; [26],-57.3% and -9.51% and 4.2%
same,inhibition,[17]; [27],-35.2% and 8.53% and -3.87%
same,inhibition,[18]; at 0.5 µM,-33.3% (inactive) and -1.31% (inactive) and 2.04% (inactive)
same,inhibition,[18]; [28],-31.2% and 8.69% and -10.9%
same,inhibition,"[18]; cisplatin combination, at 5 µM",-9.85% and -7.87% and -3.96%
same,inhibition,[18]; [29],-9.27% and 10.9% and 19.9%
same,inhibition,"[18]; single agent, at 5 µM",-20.1% and 7.2% and -8.12%
same,inhibition,[19]; at 0.5 µM,-28.4% (inactive) and -8.12% (inactive) and -0.02% (inactive)
same,inhibition,"[19]; cisplatin combo, at 5 µM",-38.4% and 21.2% and 9.23%
same,inhibition,[19]; [30],-5.79% and 25.7% and 5.62%
same,inhibition,[19]; [22],-28.1% and -3.73% and 27.4%
same,inhibition,"[19]; single agent, at 5 µM",-31.9% and -5.49% and -32%
same,inhibition,[20]; at 0.5 µM,-60% (inactive) and 4.59% (inactive) and -24.8% (inactive)
same,inhibition,[20]; [31],-68.3% and -3.25% and -47.6%
same,inhibition,[20]; [32],-59.4% and 8.51% and -13.4%
same,inhibition,"[20]; single agent, at 0.05 µM",-65.5% and -29.1% and 12%
same,inhibition,"[20]; single agent, at 5 µM",-39.6% and 8.31% and 10.5%
